Data on 116 molecules can be found in PubChem BioAssay AID493240 (Broad Institute, 2011).

The campaign covered roughly 1,300 compounds. About 270 (21%) were called active. How the calls were made is not given here. These entries were drawn from the full list. Measured potencies and affinities stand elsewhere.

This assay is described as follows: cytotoxicity in parental SK-MEL-5 melanoma cells – cell-based, CellTiter-Glo, cherry-picked, set 3, orthogonal assay for MITF inhibitor project, dose response (AID 493240). Conditions: SK-MEL-5 viability, ATP luminescence (CellTiter-Glo), 24 h; series mostly up to 35 µM. (Cellular ATP, detected with luciferase, serves as a proxy for viable cell number.)
Take `O=C(NCCNc1ccccc1[N+](=O)[O-])c1cc(F)c(F)cc1Cl`: the result was inactive. Turning to `N#CC(C#N)=C1C=CC=CN1/C(=C\c1ccco1)C(=O)c1ccc(Br)cc1`, the result was inactive. Next, `CC(C)N1C(=O)S/C(=C\c2ccc(-c3ccc(Cl)c(C(=O)O)c3)o2)C1=O`: “inactive”; `Cc1cn(CCC(=O)Nc2ccccc2N2CCOCC2)c2ccccc12`: “inactive”; `Fc1ccccc1-c1nc(-c2ccncc2)no1`: “inactive”. Next, `Clc1cccc(-c2nc(-c3ccccn3)no2)c1`: “inactive”; `C/C(=N/NC(=O)C(O)(c1ccccc1)c1ccccc1)c1ccc([N+](=O)[O-])o1`: “inactive”. With `O=C(Nc1ccc2nc3n(c(=O)c2c1)CCCC3)c1cc([N+](=O)[O-])ccc1F`, the outcome was inactive. Turning to `O=C(c1ccc([N+](=O)[O-])s1)N1CCN(c2ccccn2)CC1`, the result was inactive. On to `CCN(CC(=O)Nc1ccc2c(c1)OCCO2)C(=O)c1ccc([N+](=O)[O-])s1`, for which the outcome was inactive. `Cc1c(C#N)c(NC(=O)CCl)n(Cc2cccs2)c1C`: the outcome was inactive.

As for `O=C(/C=C/c1ccc2c(c1)OCO2)N1CCCCC1`, the result was inactive.

As to `Cc1ccccc1NCc1nc2ccccc2n1C`, the result was inactive.

In the case of `O=C(NC(=S)NCc1ccccc1)c1ccccc1`, the outcome was inactive. As to `O=C(NCC1CCCO1)c1cc(-c2ccc(Cl)cc2Cl)on1` (stereo unspecified), the result was inactive. As for `Cc1ccc(C(=O)N/C(=C\c2ccc(-c3ccccc3[N+](=O)[O-])o2)C(=O)NCCN(C)C)cc1`, the outcome was inactive.

On to `CCOc1ccc2cc(C#N)c(SCC(=O)OC)nc2c1`, for which the outcome was inactive. Consider `Cc1ccc2nc(-c3ccncc3)[nH]c2c1`, for which the result was inactive. `Cn1nnnc1Sc1ncnc2scc(-c3cccc(F)c3)c12`: the outcome was inactive.

`CN(C)c1ccc(-n2cccc2/C=C/[N+](=O)[O-])cc1`: the outcome was inactive.

`Cc1ccc(/C=c2/sc3n(c2=O)CCCN=3)o1`: the result was inactive. On to `Cc1ccc(C(=O)NC2=NCCS2)cc1Cl`, for which the outcome was inactive. In the case of `Nc1nnc(/C=C/c2ccccc2Cl)s1`, the outcome was inactive. On to `CCOC(=O)N1CCC(NC(=O)C2CCCN(Cc3nc(-c4cccc(C)c4)oc3C)C2)CC1` (stereo unspecified), for which the outcome was inactive. Next, `COc1cc(CN2CCC(C(=O)NCCC(C)C)CC2)ccc1OCc1ccccc1`: “inactive”.

`CC1CCN(Cc2nc(-c3ccc(Cl)cc3)no2)CC1`: the outcome was inactive. For the molecule `CC(C)c1ccc(C(=O)Nc2cccnc2)cc1`, the outcome was inactive. Take `Cc1cccc(NC(=O)c2cnn(-c3ccccc3)c2C)c1C`: the result was inactive.

Take `CCOc1ccccc1NC(=O)C1C2CCC(O2)C1C(=O)O` (stereo unspecified): the outcome was inactive.

`N#Cc1c(NC(=O)CSc2ncn[nH]2)sc2c1CCCCC2`: the result was inactive. Next, `COC(=O)c1ccc(COc2ccc(C)cc2[N+](=O)[O-])o1`: “inactive”; `O=C(Nc1ccc(N2CCOCC2)cc1)c1cnsn1`: “inactive”; `Cc1ccc(NC(=O)c2ccc([N+](=O)[O-])o2)cc1S(=O)(=O)N1CCOCC1`: “inactive”. Next, `Cc1ccc(NC(=O)c2cc(N3C(=O)C=CC3=O)ccc2N2CCOCC2)cc1Cl`: “inactive”.

For `O=C(Nc1ccccc1N1CCOCC1)c1ccc([N+](=O)[O-])s1`, the outcome was inactive.

Take `Cc1ccc(NC(=O)c2ccc(OCC3CCCO3)cc2)c(C)c1` (stereo unspecified): the outcome was inactive. Regarding `CCOC(=O)c1ccc(NC(=O)CC2SCCNC2=O)cc1` (stereo unspecified), the result was inactive. Next, `CCCOc1ccc(C(=O)Nc2ccc3c(c2)OCCO3)cc1`: “inactive”; `CCOC(=O)c1ccc(NC(=O)c2ccnn2C)cc1`: “inactive”.

Regarding `C=CCC(Nc1ccccc1)C12C=CC(O1)C(C(=O)OC)=C2C(=O)OC` (stereo unspecified), the result was inactive.

Turning to `Cc1ccc(N2C(=O)c3ccc(N)cc3C2=O)cc1C`, the outcome was inactive. Regarding `S=c1[nH]nc(-c2ccco2)n1/N=C/C(Cl)=C/c1ccccc1`, the result was inactive.

Consider `CCCCC1C(=O)N(c2ccccc2)N(c2ccc(O)cc2)C1=O` (stereo unspecified), for which the result was inactive. As to `CCOC(=O)CSc1nc2cc(OCC)ccc2cc1C#N`, the outcome was inactive. Next, `Brc1ccc(-c2cn3cccnc3n2)cc1`: “inactive”; `O=C(NCc1ccco1)c1nc2c(nnn2Cc2ccccc2Cl)c(=O)[nH]1`: “inactive”. Take `CC(NC(=O)c1ccc([N+](=O)[O-])o1)C12CC3CC(CC(C3)C1)C2` (stereo unspecified): the result was inactive.

Consider `C=C1C(=O)O[C@@H]2[C@H]1[C@@H](OC(=O)/C(C)=C/C)C/C(C)=C\C(=O)/C=C(\C)[C@@H]2O`, for which the result was inactive. For the molecule `CCN(CCO)c1ccc(N=Nc2cc(C)[nH]n2)cc1`, the result was inactive. Next, `CN(C)c1ccc(/C=C2\SC(=O)N(CCc3nnc(N)s3)C2=O)cc1`: “inactive”; `COc1ccc(-c2nc(-c3ccccc3OC)no2)cc1OC`: “inactive”; `O=C1CN(C(=O)Cn2ncc(Cl)c(Cl)c2=O)c2ccccc2N1`: “inactive”. Next, `CC(C)(C)C(=O)Cn1ncc(Cl)c(Cl)c1=O`: “inactive”. As to `Cc1ccc(NC(=O)Cn2ncc(Cl)c(Cl)c2=O)cc1S(=O)(=O)N1CCCCC1`, the result was inactive. Regarding `O=C(Cn1ncc(Cl)c(Cl)c1=O)NCC1CCCCC1`, the outcome was inactive. Next, `O=C(Cn1ncc(Cl)c(Cl)c1=O)N1CCN(Cc2ccccc2)CC1`: “inactive”; `Cc1cc(Br)ccc1NC(=O)CNC(=O)Cn1ncc(Cl)c(Cl)c1=O`: “inactive”; `Cc1ccc(CC(=O)Nc2ccc(Cl)cn2)cc1`: “inactive”. On to `C1CCC(C(CC2CCCCN2)C2CCCCC2)CC1` (stereo unspecified), for which the outcome was inactive. Consider `OCc1ccc(N=Nc2ccccc2)cc1`, for which the result was inactive.

With `COc1cc(-c2nnc(-c3ccco3)o2)ccc1OCc1ccccc1`, the outcome was inactive. Regarding `Cc1ccc2nc(C)cc(Nc3ccc([N+](=O)[O-])cc3)c2c1`, the result was inactive.

Regarding `CCOc1cccc(C(=O)NC2=NCCS2)c1`, the result was inactive.

For the molecule `COc1ccc(C)cc1Nc1nc(N)c2cc(OC)c(OC)cc2n1`, the outcome was inactive. Next, `O=C(O)c1cc(N/N=C/C(Cl)=C/c2ccccc2)ccc1Cl`: “inactive”; `Cc1ccc(C(=O)Nc2nc3ccc(Cl)cc3s2)o1`: “inactive”; `Cc1ccc(-c2n[nH]c(=O)c3ccccc23)cc1S(=O)(=O)NCC1CCCO1` (stereo unspecified): “inactive”. Consider `O=C(Nc1ccc2nn(-c3ccccc3)nc2c1)c1ccco1`, for which the result was inactive. `CCOc1ccc(-c2nnc(-c3cccs3)o2)cc1OCC`: the outcome was inactive.

Take `Cn1cc(C(=O)N/N=C/c2c(O)ccc3ccccc23)ccc1=O`: the result was inactive. As to `C/C(=N/Nc1nc(C)c(C)s1)c1cccc([N+](=O)[O-])c1`, the result was inactive.

Take `O=[N+]([O-])c1cc(Cl)cc(/C=N\Nc2ccccn2)c1O`: the result was inactive. Regarding `CCCOc1ccc(-c2c(=O)n(O)c3ccccc3[n+]2[O-])cc1`, the result was inactive. Next, `Cc1ccc2oc(=O)n(CCCOc3ccccc3)c2c1`: “inactive”; `CCOc1ccc(-c2noc(CCC(=O)O)n2)cc1`: “inactive”; `COc1cccc(C(=O)N/N=C(/c2ccccc2)c2ccccn2)c1`: “inactive”.

Take `CC(=O)Nc1ccc(NC(=O)c2nc(S(=O)(=O)Cc3ccccc3)ncc2Cl)cc1`: the result was inactive. For the molecule `O=C(Nc1ccc2ncccc2c1)c1ccccc1Br`, the outcome was inactive. With `O=C(Nc1ccc(F)cc1)c1nc(S(=O)(=O)Cc2ccccc2)ncc1Cl`, the outcome was inactive. Regarding `CS(=O)(=O)c1ncc(Cl)c(C(=O)Nc2ccc(N3CCOCC3)cc2)n1`, the outcome was inactive. Next, `COc1ccc(/C=N/N=C2/SCC(=O)N2Cc2ccccc2)cc1`: “inactive”. Consider `Cc1ccc(C)c(S(=O)(=O)N2CCN(Cc3ccc(O)c4ncccc34)CC2)c1`, for which the outcome was inactive. `CC1CCCC(NC(=O)NC(=O)CCl)C1C` (stereo unspecified): the result was inactive. Next, `Cc1ccc(-c2cn3cc(C)ccc3n2)cc1`: “inactive”. Regarding `O=C(O)c1cccc(NC(=S)N/N=C/c2ccccn2)c1`, the outcome was inactive. `CC1=NOC(=O)/C1=C\c1ccc(-c2cccc(Cl)c2)o1`: the result was inactive.

As to `CC(C)[C@H](NC(=O)OC(C)(C)C)c1nnc(S(=O)(=O)Cc2c(F)cccc2Cl)o1`, the outcome was inactive. Next, `C/C(=N\NC(=O)C1COc2ccccc2O1)c1ccccn1` (stereo unspecified): “inactive”; `Cc1cc(C)c2c(N)c(C(=O)Nc3ncc(C)s3)sc2n1`: “inactive”; `CC(OC(=O)c1ccc([N+](=O)[O-])s1)C(=O)NC1CCCCC1C` (stereo unspecified): “inactive”. Regarding `Clc1c(-c2ccccc2)nc2ccccn12`, the outcome was inactive.

As to `Cn1nnnc1Sc1ncnc2scc(-c3ccc[nH]3)c12`, the result was inactive. As to `C=C1CCC[C@]2(C)C[C@H]3OC(=O)C(CN4CCCCC4CO)[C@H]3CC12` (stereo partly specified), the result was inactive.

`CCOc1cc(/C=C2/NC(=S)NC2=O)ccc1OCc1ccc([N+](=O)[O-])cc1`: the outcome was inactive. With `COc1cc(/C=N/NS(=O)(=O)c2ccc3ccccc3c2)ccc1OCc1ccc(C(=O)O)cc1`, the outcome was inactive.

Regarding `CCOc1cc(/C=N/Nc2cccc(C(=O)O)c2)ccc1OC(=O)c1ccccc1`, the outcome was inactive. For the molecule `COc1cc(/C=N/NS(=O)(=O)c2ccc(C)cc2)ccc1OCc1cccc(C(=O)O)c1`, the result was inactive. Consider `O=C(Cn1nnc(-c2ccccc2Cl)n1)N1CCCCC1`, for which the result was inactive. As to `CC(C)OC(=O)CSc1nc2cc3c(cc2cc1C#N)OCO3`, the outcome was inactive. `CCOc1ccc(OCc2ccc(C(=O)N/N=C(\C)c3ccccn3)cc2)cc1`: the outcome was inactive. Turning to `C/C(=N\NC(=O)Cc1ccc(Cl)cc1)c1ccccn1`, the result was inactive. `O=C(Nc1nc2ccccc2s1)Nc1ccc(F)cc1F`: the result was inactive. For the molecule `O=C(Nc1ccccc1)O/N=C/c1ccc(F)cc1`, the result was inactive. Next, `O=C(N/N=C/c1ccccc1)c1ccco1`: “inactive”; `CCC(=O)OCCNc1cc(Sc2nc3ccccc3[nH]2)c2nonc2c1[N+](=O)[O-]`: “inactive”; `Cc1cc(C)nc(S/C=C/C(=O)c2ccccc2F)n1`: “inactive”.

Consider `CC(=O)N/C(N)=N/c1nc2cc(C)ccc2o1`, for which the outcome was inactive. Next, `COc1ccccc1N1CCN(/N=C/c2ccc([N+](=O)[O-])cc2)CC1`: “inactive”; `CN(c1ccc(O)cc1)c1nc(O)c(C2=c3ccccc3=NC2=O)s1`: “inactive”; `CCOC(=O)C1CCCN(C(=O)C2CCN(S(=O)(=O)CC)CC2)C1` (stereo unspecified): “inactive”. Turning to `Nc1ccc(-c2nc3ccc(C(=O)O)cc3s2)cc1`, the result was inactive.

For the molecule `Cn1c(COc2ccccc2)nc2ccccc21`, the result was inactive. Next, `COCc1nc(-c2ccc(-c3ccccc3)nc2OC)no1`: “inactive”; `Brc1cccc(/C=N/Nc2nn[nH]n2)c1`: “inactive”; `CC(C)=CCc1c(O)ccc2c1OC(c1ccc(O)c(O)c1)CC2=O` (stereo unspecified): “inactive”. With `O=C(Nc1cc2c(cc1Cl)OCCO2)c1ccco1`, the result was inactive.
